Compound activity deposited in PubChem BioAssay by National Center for Advancing Translational Sciences (NCATS).
An excerpt weighted towards active compounds, which were near 3.6% of everything screened.
PLK1 PBD inh: qHTS for Inhibitors of PLK1-PDB (polo-like kinase 1 - polo-box domain): Primary Screen. Serine/threonine-protein kinase PLK1 (Homo sapiens), P53350. Plk1 PBD binding of FITC phosphopeptide, fluorescence polarization. Potency, µM, inactives show max response, negative = inhibition, usual class: inhibitors. 360,000 compounds, 2.8% hits; further: potency means the concentration at half of the fitted maximal effect; series mostly up to about 57 µM; on the % scale 0 is the no-effect control and ±100 the full control effect; nearly all actives have a fitted effect of over 65% in size
Rango release inh: qHTS Assay for Inhibitors of RanGTP induced Rango (Ran-regulated importin-beta cargo) - Importin beta complex dissociation | Biochemical FRET Rango-importin beta, RanGTP-induced dissociation | Potency, µM (top dose mostly 46.1 µM), inactives show at the top dose activity change, negative = inhibition | 340,000 compounds, 0.071% hits | AID 540253, 2011; calls by dose curve; further: potency means the concentration at half of the fitted maximal effect; % of control where 0% means no effect; nearly all actives have a fitted effect of over 45% in size
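Rango/importin beta premix (0.1/0.25 uM final), PBS + 1 mM DTT + 0.02% Tween-20 + 0.1% BSA; cpd 5 min RT; FRET pre-read; + RanGTP-RCC1 (0.6 uM Ran, 2 mM GTP, 0.2 uM RCC1); 45 min RT; FRET post-read, ex 430, em 486/530 nm.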
Rango complex inh: qHTS Assay for Inhibitors of Rango (Ran-regulated importin-beta cargo) - Importin beta complex formation | Importin subunit beta-1 (Homo sapiens), Q14974 | Rango CFP/YFP FRET sensor + importin beta, 45 min | Potency, µM (series often up to 92.2 µM), for inactives: at the highest dose inhibition of complex formation | 340,000 compounds, 0.031% hits; calls by dose curve;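 further: potency means the concentration at half of the fitted maximal effect; 0% = DMSO wells and 100% = buffer wells lacking importin beta; nearly all actives have a fitted effect of over 15% in size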
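FRET biosensor Rango (snurportin 1 IBB between N-terminal EYFP and C-terminal Cerulean), 50 nM in PBS/1 mM DTT/0.02% Tween-20/0.1% BSA, preincubated 5 min RT with compound; 0.125 microM importin beta added, 45 min RT, CFP/YFP FRET ratio read.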
GCN5L2 inh: qHTS Assay for Inhibitors of GCN5L2; Histone acetyltransferase KAT2A (Homo sapiens), Q92830; GCN5L2 HAT assay, ThioGlo1 CoA-SH fluorescence; Potency, µM (titrated, usually from 58.9 µM), for the others: at the top dose activity change, negative = inhibition, actives largely listed as inhibitors; 390,000 compounds, 0.21% hits; further: potency means the concentration at half of the fitted maximal effect; on the % scale 0 is the no-effect control and ±100 the full control effect
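Preincubate 20nM GCN5L2 with compound 15 min, RT → add 50uM ThioGlo1 + 75uM H3(1-25) + 70uM acetyl-CoA → read fluorescence 0 and 20 min. Primary qHTS; fluorescent artifacts likely.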
PI5P4Ka inh: qHTS for Inhibitors of phosphatidylinositol 5-phosphate 4-kinase (PI5P4K) | AID 652105, 2013 | PI5P4Kalpha enzyme, ADP-Glo luminescence, 60 min; stronger effect = lower value | 330,000 compounds, 1.2% hits | Phosphatidylinositol 5-phosphate 4-kinase type-2 alpha (Homo sapiens), P48426 | max response, %; active means max response of -50% or lower; inconclusive means between -30% and -50%; inactive means -30% or higher; further: value at the top dose of about 77 µM; on the % scale 0 is the no-effect control and ±100 the full control effect
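Enzyme plus substrate dispensed, test compounds pinned in, then ATP (5 microM final) added. After 60 min at RT, ADP-Glo reagent 1 for 45 min and reagent 2 for 30 min preceded luminescence imaging.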
VDR inhibitor: Inhibitors of the vitamin D receptor (VDR): qHTS; Vitamin D3 receptor (Homo sapiens), P11473; AID 504847, 2011; Potency, µM, for inactives: max response, negative = inhibition, actives largely listed as inhibitors; 400,000 compounds, 0.93% hits; VDR-SRC2-3 peptide fluorescence polarization, 2 h; further: potency means the concentration at half of the fitted maximal effect; on the % scale 0 is the no-effect control and ±100 the full control effect
Target sequence (P11473 whole entry, looked up): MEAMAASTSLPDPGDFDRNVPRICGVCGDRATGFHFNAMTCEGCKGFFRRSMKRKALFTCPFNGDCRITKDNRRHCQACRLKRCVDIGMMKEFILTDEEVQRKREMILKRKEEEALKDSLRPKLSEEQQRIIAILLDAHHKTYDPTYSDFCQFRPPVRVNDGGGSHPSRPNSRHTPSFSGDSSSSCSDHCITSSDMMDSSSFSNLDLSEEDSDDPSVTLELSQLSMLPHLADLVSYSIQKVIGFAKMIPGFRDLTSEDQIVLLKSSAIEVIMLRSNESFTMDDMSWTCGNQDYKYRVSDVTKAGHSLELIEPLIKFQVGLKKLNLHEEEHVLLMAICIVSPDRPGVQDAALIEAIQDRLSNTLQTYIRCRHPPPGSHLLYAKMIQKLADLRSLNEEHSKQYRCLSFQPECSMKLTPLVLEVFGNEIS
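After 23 nl compound addition and a short centrifugation, plates sat for 2 hours at ambient temperature; polarization of fluorescence then indicated loss of VDR binding to peptide SRC2-3.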
An asterisk follows results filed as active; ? = inconclusive; . = not tested or not shown. Unless noted, the call rests on the fitted dose curve; in most records, active means well fitted curve in the direction sought with a large enough effect; inconclusive means small, poorly fitted or top-dose-only effect, or another doubt; inactive means no such curve, though single readings can be large; an effect the other way counts as inactive or inconclusive.

SMILES	PLK1 PBD inh	Rango release inh	Rango complex inh	GCN5L2 inh	PI5P4Ka inh	VDR inhibitor
c1csc(-c2nc(N3CCN(Cc4ccc5c(c4)OCCO5)CC3)c3ccccc3n2)c1	.	.	.	.	.	0%
Cc1ccc(CN(C(=O)COc2ccc(C(C)(C)C)cc2)C2CCS(=O)(=O)C2)o1 (stereo not drawn)	.	.	.	-1%	.	7%
Cc1ccc(S(=O)(=O)c2nnn3c2nc(N2CCC(C)CC2)c2cc(Cl)ccc23)cc1C	.	.	.	-5%	.	14%
Cc1ccc(NC(=O)CN2C(=O)CCc3ccccc32)cc1C	.	.	.	-19%	.	-1%
Cc1ccc(OCCCCn2c(-c3ccc(Cl)cc3)nc3ccccc3c2=O)cc1	.	.	.	0%	.	-11%
O=C(Nc1ccc(C(F)(F)F)cc1)c1ccccc1Br	24µM*	-14%	-3%	-3%	-26	-1%
CC1(C)Cc2c(cnn2-c2ccc(F)cc2)C(NC(=O)C2=NNC(=O)CC2)C1 (stereo not drawn)	3µM*	8%	-3%	-3%	?	?
COc1ccc(N2CCN(C(=O)c3ccc(N(C)S(=O)(=O)c4ccc(OC)cc4)cc3)CC2)cc1	13µM*	20%	-3%	0%	?	89µM*
Cn1c(C(=O)NCCc2ccccc2)cc(=O)n(C)c1=O	24µM*	16%	0%	-2%	1	?
COc1ccc(OC)c(CC2C(=O)Nc3ccc(Br)cc32)c1 (stereo not drawn)	.	.	.	-14%	.	16%
CC1(C)CC(=O)CC(=NCC(=O)O)C1	-8%	26µM*	?	-1%	.	7%
COC(=O)c1sccc1NC(=O)c1c(Cl)cccc1Cl	-22%	9%	4%	-5%	1	-22%
S=c1[nH]nc(C2CCCCC2)n1/N=C/c1ccccc1Cl	13µM*	7%	2%	3%	4	-4%
Cc1ccc(C)c(NC(=O)C(=O)NCCc2csc3nc(-c4ccccc4C)nn23)c1	.	.	.	-19%	.	16%
Cc1cccc(N2CCN(C(=O)c3cccn4c(=O)c5cc(Cl)ccc5nc34)CC2C)c1 (stereo not drawn)	.	.	.	-2%	.	8%
NC(=S)N/N=C/c1ccc(-c2ccc(Cl)c(Cl)c2)o1	-14%	-1%	-3%	-2%	-27	-14%
CCN1CCc2c(sc(NC(=O)Cc3ccccc3)c2C(N)=O)C1	-10%	?	?	3%	-1	0%
CN1C/C(=C/c2ccccc2[N+](=O)[O-])C(=O)/C(=C\c2ccccc2[N+](=O)[O-])C1	-18%	-23%	?	.	-18	71µM*
COc1ccc(Cn2c(CO)cnc2SCc2cccc(C)c2)cc1	.	.	.	-13%	.	7%
Clc1ccc(-c2nc3sccn3c2/C=N/OCc2ccc(Cl)c(Cl)c2)cc1	.	.	.	12%	.	-8%
Cc1[nH]n(-c2ccccc2)c(=S)c1C=Nc1ccc([N+](=O)[O-])cc1	2.7µM*	4%	0%	7.9µM*	-79*	40µM*
CCOc1ccccc1N(C)C(=O)CCS(=O)(=O)c1ccc2c(c1)NC(=O)C(C)S2 (stereo not drawn)	27µM*	-17%	0%	-2%	-24	?
Cc1ccc(Cc2cnc(NC(=O)c3ccco3)s2)cc1	-5%	1%	3%	-5%	.	0%
Cc1cccc(CSCc2ccc(C(=O)O)o2)c1	24µM*	17%	3%	4%	-2	-6%
CC1=C(C(=O)OC(C)C)C2(O)C(=O)c3ccccc3C2(O)N1 (stereo not drawn)	?	-15%	-2%	-5%	5	?
SMILES	PLK1 PBD inh	Rango release inh	Rango complex inh	GCN5L2 inh	PI5P4Ka inh	VDR inhibitor
O=C(O)c1ccccc1N(c1ccccc1)c1ccccc1	-25%	7%	3%	.	6	35µM*
S=c1[nH]nc(COc2ccccc2)n1/N=C/c1ccc(Cl)cc1	27µM*	-9%	0%	-5%	0	?
COc1cccc(NC(=O)CSc2nnc(-c3ccco3)c(-c3ccco3)n2)c1	13µM*	2%	-2%	?	-63*	89µM*
Cc1ccc(S(=O)(=O)N2CCC(C(=O)N(C)C3CCS(=O)(=O)C3)CC2)cc1 (stereo not drawn)	6µM*	1%	0%	-5%	?	-13%
C=CCOc1ccc(C(c2c(O)nc(SC)[nH]c2=O)c2c(O)nc(SC)[nH]c2=O)cc1	12µM*	0%	0%	.	-26	22µM*
CC(C)NC(=O)C1CCC(Cn2c(=O)c3sccc3n(CC(=O)NCc3ccccc3)c2=O)CC1 (stereo not drawn)	.	.	.	3%	.	2%
Cc1nc(C(N)=O)c(N)n1CCc1ccccc1	-18%	-15%	0%	-25%	1	45µM*
Cc1ccc(C)c(/C=C2\N=C(c3ccccc3F)OC2=O)c1	-17%	0%	0%	-20%	3	79µM*
CCOC(=O)C1=C(C)N=c2s/c(=C\c3ccc(OCC(=O)O)cc3)c(=O)n2C1c1ccc(OC(C)C)cc1 (stereo not drawn)	24µM*	?	?	?	-7	50µM*
COC(=O)c1ccc(C)c(NC(=O)CCc2ccc(OC)c(OC)c2)c1	3%	3%	0%	-3%	-5	-15%
COc1cccc([C@@H]2Oc3ccc(OC)cc3[C@H](O)[C@H]2O)c1	.	.	.	.	.	2%
COc1ccc(CCNC(=O)c2ccc3nc(-c4ccco4)c(-c4ccco4)nc3c2)cc1OC	27µM*	?	?	?	-55*	79µM*
COc1cccc(NC(=O)c2nc(S(C)(=O)=O)ncc2Cl)c1	24µM*	3%	-2%	-4%	2	20µM*
COc1ccc2[nH]cc(CC(=O)O)c2c1	-16%	12%	0%	-1%	2	-13%
CCc1ccc(CN2CCC(CO)(CC3CCCCO3)CC2)o1 (stereo not drawn)	-2%	0%	1%	18µM*	-4	-5%
ClCc1cc2ccccc2nc1Cl	-16%	9%	-4%	-2%	1	-3%
COC(=O)c1cc(C#N)c(NCc2ccccc2)nc1C	3.4µM*	-3%	1%	-3%	?	?
COc1ccc(N(CC(=O)N2CCc3ccccc3C2)S(=O)(=O)c2ccc(C)cc2)cc1Cl	.	.	.	-6%	.	0%
